Laboratory results reported in PubChem BioAssay (Tox21).
Results filed as inconclusive are left out. Where a call stands in place of a potency, no number is given. A number with no mark means an inactive call. Activity calls are given as the source filed them. Unless noted, calls come from the whole dose curve; as a rule, active = well fitted curve in the direction sought with a large enough effect in the repeat runs; inconclusive = weak or mixed curves; inactive = no such curve, though single readings can be large; an effect the other way counts as inactive or inconclusive.

How the values were obtained:
[1] = qHTS assay to identify small molecule agonists of the vitamin D receptor (VDR) signaling pathway - cell viability counter screen (AID 743224); note: series mostly up to about 63 µM; nearly all actives have a fitted effect of over 50% in size
Method in brief: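 VDR-bla cells were preincubated 4 h at 37C/5% CO2, then exposed to compounds for 16 h. After the 2 h room-temperature bla FRET read, CellTiter-Glo was added to the same wells and luminescence read after 30 min.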

[2] = qHTS assay to identify small molecule antagonists of the vitamin D receptor (VDR) signaling pathway - cell viability counter screen (AID 743225); note: nearly all actives have a fitted effect of over 50% in size
Method in brief: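 Luminescent cell viability (CellTiter-Glo) in VDR-bla HEK 293T cells after 16 h compound exposure at 37C in the presence of 3 nM final 1-alpha,25-dihydroxy vitamin D3.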

[3] = qHTS assay to identify small molecule agonists of the NFkB signaling pathway - cell viability counter screen (AID 1159515; calls by dose curve; note: series mostly up to about 61 µM; nearly all actives have a fitted effect of over 55% in size)
Method in brief: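 NFkB-bla ME-180 cells, 2,000/well, were plated overnight at 37 C, 5% CO2, then exposed to compounds in DMSO for 5 hr. After the bla FRET read, CellTiter-Glo was added to the same wells; luminescence was read after 30 min at room temperature.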

[4] = qHTS assay to identify small molecule agonists of the endoplasmic reticulum stress response signaling pathway (AID 1159516; active = well fitted activation curve with a large enough effect in the signal ratio in the repeat runs, not every such curve was filed as active; the % refers to the signal ratio)
Method in brief: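 CellSensor ESRE-bla HeLa cells, carrying a beta-lactamase reporter driven by the ER stress response element, were plated overnight and exposed to compounds for 5 hr at 37 C. Reporter activity was read as FRET substrate fluorescence after 2 hr at room temperature.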

[5] = biological target: Nuclear receptor ROR-gamma (Homo sapiens) (UniProt P51449); test: qHTS assay to identify small molecule antagonists of the retinoid-related orphan receptor gamma (ROR-gamma) signaling pathway (AID 1159521;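 note: CHO cells with doxycycline inducible ROR-gamma driving an RORE luciferase reporter; top concentration of the series differs between compounds; nearly all actives have a fitted effect of over 50% in size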)
Method in brief: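 CHO cells expressing RORγ under a TET-on promoter, luciferase under RORE control. Dox 1 uM final, 16 h; compounds added 2 h prior. Luminescence decrease measured.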

[6] = qHTS assay to identify small molecule agonists of the AP-1 signaling pathway - cell viability counter screen (AID 1159525; calls by dose curve; note: nearly all actives have a fitted effect of over 55% in size)
Method in brief: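 Luminescent ATP readout (Cell Titer Glo, 30 min RT), normalised to DMSO and tetra n-octyl ammonium bromide controls. Cells were ME-180 AP-1-bla in 0.5% dialyzed FBS Opti-MEM, with a 5 h, 37 °C compound exposure.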

[7] = qHTS assay to identify small molecule agonists of the AP-1 signaling pathway (AID 1159526; calls by dose curve)
[8] = biological target: Retinoic acid receptor RXR-alpha (Homo sapiens) (UniProt P19793); test: qHTS assay to identify small molecule agonists of the RXR signaling pathway (AID 1159527; calls by dose curve; note: nearly all actives have a fitted effect of over 35% in size)
Method in brief: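 Beta-lactamase reporter assay, agonist format. Engineered HEK 293T line, charcoal-stripped FBS at 2%, overnight (16 hr) exposure, fluorescence at 460 and 530 nm after 405 nm excitation.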

[9] = qHTS assay to identify small molecule agonists of the RXR signaling pathway - cell viability counter screen (AID 1159529);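 note: HEK 293T cells carrying an RXR-alpha UAS beta-lactamase reporter; series mostly up to about 77 µM; nearly all actives have a fitted effect of over 50% in size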
Method in brief: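 Same-well viability check after the LiveBLAzer FRET read: CellTiter-Glo added, luminescence measured after 30 min at room temperature. Reporter HEK 293T cells had been treated with compounds for 16 hr following a 5 hr preincubation.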

[10] = qHTS assay to identify small molecule antagonists of the retinoid acid receptor (RAR) signaling pathway - cell viability counter screen (AID 1159551); note: nearly all actives have a fitted effect of over 35% in size
Method in brief: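 C3RL4 cells were seeded overnight at 37 C, then treated with compounds plus 1 uM (final) retinol for 6 h at 37 C. Viability was read as ATP by CellTiter-Glo luminescence after 30 min at room temperature.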

[11] = qHTS assay to identify small molecule antagonists of the retinoic acid receptor (RAR) signaling pathway (AID 1159552; note: nearly all actives have a fitted effect of over 50% in size)
Method in brief: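 Readout: luciferase luminescence, 30 min post-reagent at RT. Setup: C3RL4 RARE reporter cells, compounds plus retinol 1 uM final, 6 hr incubation at 37 C and 5% CO2.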

[12] = qHTS assay to identify small molecule agonists of the retinoic acid receptor (RAR) signaling pathway (AID 1159553); note: potency is the fitted concentration of half-maximal effect
Method in brief: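 C3RL4 cells carrying a RARE luciferase reporter were plated overnight at 37 C, then exposed to compounds in DMSO for 6 hr at 37 C and 5% CO2. Luminescence was read 30 min after luciferase reagent addition at room temperature.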

[13] = qHTS assay to identify small molecule antagonists of the estrogen related receptor (ERR) signaling pathway from Tox21 library - cell viability counter screen (AID 1224834); note: nearly all actives have a fitted effect of over 30% in size
Method in brief: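 ERR reporter cells were plated 6 h before compound addition, then exposed to test compounds in DMSO for 17.5 h at 37 C. Viability was read as CellTiter-Fluor fluorescence after a 30-minute incubation at 37 C.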

[14] = biological target: Luciferin 4-monooxygenase (Photinus pyralis) (UniProt P08659); test: qHTS assay to identify small molecule inhibitors of firefly luciferase (AID 1224835); note: nearly all actives have a fitted effect of over 25% in size; note: potency is the fitted concentration of half-maximal effect
Method in brief: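 Inhibition of purified Photinus luciferase is measured by luminescence. Substrate levels (D-luciferin, ATP) sit at their KM values. Each compound is tested in a concentration series.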

[15] = qHTS assay to identify small molecule agonists of the constitutive androstane receptor (CAR) signaling pathway - cell viability counter screen (AID 1224836); note: series mostly up to about 92 µM; nearly all actives have a fitted effect of over 45% in size
Method in brief: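 Compound titrations (15 concentrations) went onto HepG2-CYP2B6-hCAR cells 4 h after seeding, alongside PK11195 at a final 0.75 uM; a 23 h, 37 C/5% CO2 incubation preceded CellTiter-Fluor viability measurement.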

[16] = qHTS assay to identify small molecule antagonists of the constitutive androstane receptor (CAR) signaling pathway - cell viability counter screen (AID 1224837); note: series mostly up to about 92 µM; nearly all actives have a fitted effect of over 45% in size
Method in brief: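 HepG2 cells stably expressing hCAR and a CYP2B6-2.2kb reporter were plated and pre-incubated 4 hr at 37 C/5% CO2, then given compounds at 15 concentrations plus 50 nM CITCO (final). After 23 hr, viability was read by CellTiter-Fluor fluorescence.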

[17] = biological target: Nuclear receptor subfamily 1 group I member 3 (Homo sapiens) (UniProt Q14994); test: qHTS assay to identify small molecule antagonists of the constitutive androstane receptor (CAR) signaling pathway (AID 1224838); note: nearly all actives have a fitted effect of over 40% in size
Method in brief: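 HepG2 cells stably co-transfected with hCAR and a CYP2B6-2.2kb luciferase reporter were seeded 4 h before compound addition at 15 concentrations. Cells were stimulated with 50 nM CITCO (final) for 24 h at 37 C; luciferase luminescence was then read.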

[18] = biological target: Nuclear receptor subfamily 1 group I member 3 (Homo sapiens) (UniProt Q14994); test: qHTS assay to identify small molecule agonists of the constitutive androstane receptor (CAR) signaling pathway (AID 1224839);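 note: HepG2 cells stably carrying human CAR and a CYP2B6 luciferase reporter; series mostly up to about 92 µM; nearly all actives have a fitted effect of over 15% in size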
Method in brief: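 In this screen, CAR-driven CYP2B6 promoter activity is measured by luminescence in HepG2-CYP2B6-hCAR cells after 24 h with test compounds and 0.75 uM PK11195 (final concentration).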

[19] = qHTS assay to identify small molecule antagonists of the retinoid-related orphan receptor gamma (ROR-gamma) signaling pathway - cell viability counter screen (AID 1159520); note: nearly all actives have a fitted effect of over 50% in size
Method in brief: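 Cytotoxicity was read from cellular ATP (CellTiter-Glo luminescence) after 16 hr at 37 C with 1 uM doxycycline induction. The inducer was added 2 hr after compound transfer to Tet-on ROR gamma CHO cells.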

Chain of Nuclear receptor subfamily 1 group I member 3 (Homo sapiens) (Q14994 whole entry, looked up): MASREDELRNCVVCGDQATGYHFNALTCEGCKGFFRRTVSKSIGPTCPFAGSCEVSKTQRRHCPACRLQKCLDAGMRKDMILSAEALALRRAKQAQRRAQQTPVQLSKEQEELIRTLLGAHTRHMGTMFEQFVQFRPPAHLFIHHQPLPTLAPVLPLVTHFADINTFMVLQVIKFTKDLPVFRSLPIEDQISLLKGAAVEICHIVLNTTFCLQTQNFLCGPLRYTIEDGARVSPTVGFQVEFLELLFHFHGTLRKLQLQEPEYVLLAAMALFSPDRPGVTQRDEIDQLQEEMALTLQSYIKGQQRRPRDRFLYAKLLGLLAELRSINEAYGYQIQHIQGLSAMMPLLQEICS
Chain of Retinoic acid receptor RXR-alpha (Homo sapiens) (P19793 whole entry, looked up): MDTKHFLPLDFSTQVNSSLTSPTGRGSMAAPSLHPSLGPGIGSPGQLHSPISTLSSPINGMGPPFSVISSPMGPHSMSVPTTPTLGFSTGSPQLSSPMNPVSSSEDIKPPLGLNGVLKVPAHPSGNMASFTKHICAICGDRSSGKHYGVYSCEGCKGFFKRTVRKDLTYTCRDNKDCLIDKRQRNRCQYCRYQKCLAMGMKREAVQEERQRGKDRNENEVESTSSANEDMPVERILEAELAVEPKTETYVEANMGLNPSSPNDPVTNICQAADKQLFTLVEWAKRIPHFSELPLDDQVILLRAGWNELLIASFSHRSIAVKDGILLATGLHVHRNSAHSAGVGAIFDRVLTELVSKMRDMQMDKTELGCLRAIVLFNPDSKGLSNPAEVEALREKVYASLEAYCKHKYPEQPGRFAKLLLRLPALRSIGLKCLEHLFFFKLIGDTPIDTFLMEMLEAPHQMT
Chain of Luciferin 4-monooxygenase (Photinus pyralis) (P08659 whole entry, looked up): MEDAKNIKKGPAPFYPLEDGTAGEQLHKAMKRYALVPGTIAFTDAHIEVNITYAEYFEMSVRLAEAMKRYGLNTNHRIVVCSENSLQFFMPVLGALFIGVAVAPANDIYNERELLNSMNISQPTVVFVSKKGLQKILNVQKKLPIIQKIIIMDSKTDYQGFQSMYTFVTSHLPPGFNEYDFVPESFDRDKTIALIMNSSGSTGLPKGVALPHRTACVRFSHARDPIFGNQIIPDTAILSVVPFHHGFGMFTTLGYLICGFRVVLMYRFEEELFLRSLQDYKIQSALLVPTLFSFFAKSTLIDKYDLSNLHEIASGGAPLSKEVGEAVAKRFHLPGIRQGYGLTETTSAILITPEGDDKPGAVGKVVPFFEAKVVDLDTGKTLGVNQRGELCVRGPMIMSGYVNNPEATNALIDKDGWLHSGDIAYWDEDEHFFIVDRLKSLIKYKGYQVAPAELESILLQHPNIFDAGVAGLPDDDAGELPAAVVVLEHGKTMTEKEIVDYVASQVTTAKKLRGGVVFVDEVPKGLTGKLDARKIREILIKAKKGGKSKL

Row | Structure (SMILES) | outcome [1] | outcome [2] | outcome [3] | Potency [4] | outcome [5] | outcome [6] | Potency [7] | Potency [8] | Potency [9] | outcome [10] | outcome [11] | Potency [12] | outcome [13] | Potency [14] | outcome [15] | outcome [16] | outcome [17] | Potency [18] | outcome [19]
1 | CCCCCCCCCCCC(C)=O | inactive | inactive | inactive | inactive | inactive | inactive | inactive | inactive | inactive | inactive | inactive | inactive | inactive | inactive | inactive |  |  |  | 
2 | CC(=O)Oc1ccc(C(C)=O)cc1 | inactive | inactive | inactive | inactive | inactive | inactive | inactive | inactive | inactive | inactive | inactive | inactive | inactive | inactive | inactive | inactive | inactive | inactive | 
3 | O=S(=O)(O)c1ccc(Cl)cc1 | inactive | inactive | inactive | inactive | inactive | inactive | inactive | inactive | inactive | inactive | inactive | inactive | inactive | inactive | inactive | inactive |  | inactive | inactive
4 | CC(CC(=O)Cl)CC(C)(C)C (configuration not stated) | inactive | inactive | inactive | inactive | inactive | inactive | inactive | inactive | inactive | inactive | inactive | inactive | inactive | inactive | inactive |  |  |  | inactive
5 | CC(=O)OCC(=O)[C@@]1(O)CC[C@H]2[C@@H]3CCC4=CC(=O)C=C[C@]4(C)[C@H]3[C@@H](O)C[C@@]21C | inactive | inactive | inactive | inactive | inactive | inactive | inactive | inactive | inactive | inactive | inactive | inactive |  | inactive | inactive | inactive |  |  | inactive
6 | CC1(C)C(=O)C(C)(C)C1=O | inactive | inactive | inactive | inactive | inactive | inactive | inactive | inactive | inactive | inactive | inactive | inactive | inactive | inactive | inactive | inactive | inactive | inactive | inactive
7 | O=C1c2ccccc2C(=O)N1CO | inactive | inactive | inactive | inactive | inactive | inactive | inactive | inactive | inactive | inactive | inactive | inactive | inactive | inactive | inactive | inactive | inactive | inactive | inactive
8 | CC/C=C\CCOC(=O)c1ccccc1 | inactive | inactive | inactive | inactive | inactive | inactive | inactive | inactive |  | inactive | inactive | 68.6 µM (active) |  | 7.1 µM (active) | inactive | inactive |  | inactive | inactive
